Measured values reported in PubChem BioAssay (EPA / NIEHS).
Values joined by “and” are separate entries in the source; they are usually repeats but may differ in a detail not shown here. Equal values may be shown once. Active and inactive are the calls of the source. The calls were made as follows: active = hit-call score of the fitted dose curve at least 0.9, where 1 is the maximum; inactive = score below 0.9.

Read-out: Plasminogen activator inhibitor-1 (PAI1), SERPINE1 (gene 5054)
Experiment: BSK_BE3C_PAI1: BioMAP Diversity Plus: BE3C Assay for Plasminogen activator inhibitor-1 (PAI1) Biomarker Activity (AID 2283037)
Conditions: primary human bronchial epithelial cells; actives raise or lower the signal
Outline: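 PAI-1 biomarker levels in treated human bronchial epithelial cells are determined by ELISA at 24 h. Both increases and decreases relative to DMSO are fitted.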

Compound | outcome | AC50
COc1ccc(C(=O)c2ccccc2)c(O)c1 | inactive | –
CC(C)CCCCCOC(=O)CS | inactive | –
Nc1ccc(C(=O)O)cc1 | inactive | –
CC(Cl)COP(=O)(OCC(C)Cl)OCC(C)Cl (stereo unspecified) | inactive | –
CCc1cccc(C)c1N(C(=O)CS(=O)(=O)O)C(C)COC (stereo unspecified) | inactive | –
CCCCCCCCC(CO)CCCCCC (stereo unspecified) | – | 1.36 µM (active)
CC1=CC=C(C(C)C)CC1 | inactive | –
C=CC(=O)OCCCCCCCC(C)C | inactive | –
Fc1ccc(Br)cc1 | inactive | –
CCCCCCCCCCCC(C)=O | inactive | –
C=CC(=O)NCOCCCC | inactive | –
CC(C)[N+](C)(CCOC(=O)C1c2ccccc2Oc2ccccc21)C(C)C | inactive | –
Oc1c(Cl)cc(Cl)c(Cl)c1Cl | – | 7.51 µM (active)
C=C(C)C(=O)OCCCCCCCCCCCC | inactive | –
Clc1cc(Cl)c(Cl)c(Cl)c1Cl | inactive | –
CCOC(=O)/C=C\C(=O)OCC | inactive | –
CC(C)C(=O)OCCc1ccccc1 | inactive | –
CCOC(=O)C1=NN(c2ccc(Cl)cc2Cl)C(C)(C(=O)OCC)C1 (stereo unspecified) | inactive | –
C=CCCCCCCCCC=O | inactive | –
Nc1nc(N)nc(-c2ccccc2)n1 | inactive | –
c1ccc(Nc2cccc3ccccc23)cc1 | – | 12.7 µM (active) and 20.4 µM (active)
CCCCCCOC(=O)CCCCC(=O)OCCCCCC | inactive | –
COC(OC)(C(=O)c1ccccc1)c1ccccc1 | inactive | –
Cc1c(O)cccc1O | inactive | –
CC/C=C\C/C=C\C/C=C\CCCCCCCC(=O)OC | – | 25.5 µM (active)
CC(c1cc(C(C)(C)C)cc(C(C)(C)C)c1O)c1cc(C(C)(C)C)cc(C(C)(C)C)c1O | inactive | –
